Experimental data reported in PubChem BioAssay (EPA / NIEHS).
Several values for one entry are separate records, joined by “and”; a condition that tells them apart may be missing. Equal entries are not always repeated. A structure can be active in one record and inactive in another. Activity calls are given as the source filed them. Rule for the calls: active = hit-call score of the fitted dose curve at least 0.9, where 1 is the maximum; inactive = score below 0.9.

Legend:
[1] = read-out: Tissue Factor, F3 (gene 2152); assay: BSK_CASM3C_TissueFactor: BioMAP Diversity Plus: CASM3C Assay for Tissue Factor Biomarker Activity (AID 2283052); settings: primary human coronary artery smooth muscle cells; actives raise or lower the signal;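 note: cell surface tissue factor protein level read by ELISA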
[2] = read-out: Interferon-gamma inducible Protein 10 (IP10), CXCL10 (gene 3627); assay: BSK_hDFCGF_IP10: BioMAP Diversity Plus: hDFCGF Assay for Interferon-gamma inducible Protein 10 (IP10) Biomarker Activity (AID 2283053); settings: primary human foreskin fibroblasts; actives raise or lower the signal
Outline: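 ELISA quantification of IP-10 after a 24 h chemical exposure of human dermal foreskin fibroblast primary cultures. Both increases and decreases versus DMSO fitted.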

[3] = read-out: Urokinase-type plasminogen activator receptor (uPAR), PLAUR (gene 5329); assay: BSK_CASM3C_uPAR: BioMAP Diversity Plus: CASM3C Assay for Urokinase-type plasminogen activator receptor (uPAR) Biomarker Activity (AID 2283054); settings: primary human coronary artery smooth muscle cells; actives raise or lower the signal;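 note: cell-surface uPAR protein level quantified by ELISA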
[4] = read-out: Vascular cell adhesion molecule 1 (VCAM1), VCAM1 (gene 7412); assay: BSK_CASM3C_VCAM1: BioMAP Diversity Plus: CASM3C Assay for Vascular cell adhesion molecule 1 (VCAM1) Biomarker Activity (AID 2283055); settings: primary human coronary artery smooth muscle cells; actives raise or lower the signal;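 note: VCAM-1 protein level quantified by ELISA on the cells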
[5] = read-out: Collagen III, COL3A1 (gene 1281); assay: BSK_hDFCGF_CollagenIII: BioMAP Diversity Plus: hDFCGF Assay for Collagen III Biomarker Activity (AID 2283056); settings: primary human foreskin fibroblasts; actives raise or lower the signal
Outline: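 ELISA readout of Collagen III in human dermal (foreskin) fibroblasts, taken 24 h post-treatment. Gain or loss relative to DMSO vehicle fitted in both directions.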

[6] = read-out: Epidermal growth factor receptor (EGFR), EGFR (gene 1956); assay: BSK_hDFCGF_EGFR: BioMAP Diversity Plus: hDFCGF Assay for Epidermal growth factor receptor (EGFR) Biomarker Activity (AID 2283057); settings: primary human foreskin fibroblasts; actives raise or lower the signal
Outline: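 EGFR levels by ELISA in human dermal fibroblast cultures, 24 h post-treatment, fitted bidirectionally versus DMSO. Parallel wells stained with sulforhodamine B to detect overt cytotoxicity.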

[7] = read-out: Interleukin-8 (IL8), CXCL8 (gene 3576); assay: BSK_hDFCGF_IL8: BioMAP Diversity Plus: hDFCGF Assay for Interleukin-8 (IL8) Biomarker Activity (AID 2283058); settings: primary human foreskin fibroblasts; actives raise or lower the signal
Outline: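 IL-8 levels read by ELISA at 24 hours after dosing human skin fibroblast cultures. Parallel SRB staining assessed overt cytotoxicity, and gain or loss of signal was fitted against DMSO control.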

[8] = BSK_hDFCGF_Proliferation: Cell Proliferation Assessment in the BioMAP Diversity Plus: hDFCGF Assay (AID 2283059); settings: primary human foreskin fibroblasts;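 note: curves fitted for both rise and fall of signal versus DMSO baseline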
Outline: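 This proliferation readout used SRB total-protein staining of human foreskin fibroblasts […], normalized to DMSO with bidirectional curve fitting.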

[9] = read-out: Macrophage colony-stimulating factor (MCSF), CSF1 (gene 1435); assay: BSK_hDFCGF_MCSF: BioMAP Diversity Plus: hDFCGF Assay for Macrophage colony-stimulating factor (MCSF) Biomarker Activity (AID 2283060); settings: primary human foreskin fibroblasts; actives raise or lower the signal
Outline: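 M-CSF levels read by ELISA at 24 h post-dosing in human skin fibroblasts. Parallel cultures stained with SRB assessed cytotoxicity at the same time point; response fitted in both directions against the DMSO baseline.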

[10] = BSK_hDFCGF_SRB: Viability Assessment in the BioMAP Diversity Plus: hDFCGF Assay (AID 2283061); settings: primary human foreskin fibroblasts;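 note: cells exposed to compound for 24 h before the read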
Outline: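 Viability was read as total protein: after 10% TCA fixation, wells were stained with 0.1% sulforhodamine B and read at 560 nm. Primary human foreskin fibroblasts were dosed for 24 h, with bidirectional fitting versus DMSO.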

[11] = read-out: TIMP metallopeptidase inhibitor 1 (TIMP1), TIMP1 (gene 7076); assay: BSK_hDFCGF_TIMP1: BioMAP Diversity Plus: hDFCGF Assay for TIMP metallopeptidase inhibitor 1 (TIMP1) Biomarker Activity (AID 2283062); settings: primary human foreskin fibroblasts; actives raise or lower the signal
Outline: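 TIMP-1 measured by ELISA 24 h after chemical dosing of primary human skin fibroblasts, with gain or loss fitted relative to DMSO. Parallel SRB staining (560 nm) monitored overt cytotoxicity.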

[12] = read-out: Monokine induced gamma interferon (MIG), CXCL9 (gene 4283); assay: BSK_hDFCGF_MIG: BioMAP Diversity Plus: hDFCGF Assay for Monokine induced gamma interferon (MIG) Biomarker Activity (AID 2283063); settings: primary human foreskin fibroblasts; actives raise or lower the signal
Outline: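 Human primary foreskin fibroblasts in the hDFCGF system, exposed to test chemical for 24 h; MIG measured by ELISA. Bidirectional curve fitting against DMSO negative control as activity baseline.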

[13] = read-out: Matrix Metallopeptidase 1 (MMP1), MMP1 (gene 4312); assay: BSK_hDFCGF_MMP1: BioMAP Diversity Plus: hDFCGF Assay for Matrix Metallopeptidase 1 (MMP1) Biomarker Activity (AID 2283064); settings: primary human foreskin fibroblasts; actives raise or lower the signal
Outline: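 MMP1 levels quantified by ELISA 24 h after dosing human dermal fibroblast cultures, with parallel SRB total-protein staining for overt cytotoxicity. Data fitted in both directions against DMSO baseline.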

[14] = read-out: Vascular cell adhesion molecule 1 (VCAM1), VCAM1 (gene 7412); assay: BSK_hDFCGF_VCAM1: BioMAP Diversity Plus: hDFCGF Assay for Vascular cell adhesion molecule 1 (VCAM1) Biomarker Activity (AID 2283065); settings: primary human foreskin fibroblasts; actives raise or lower the signal;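 for AC50: VCAM-1 protein level quantified by ELISA after 24 h chemical exposure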
Outline: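 ELISA readout of VCAM-1 on human dermal fibroblast primary cultures, 24 h after chemical exposure. Gain or loss of signal fitted in both directions against DMSO baseline.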

[15] = read-out: Plasminogen activator inhibitor-1 (PAI1), SERPINE1 (gene 5054); assay: BSK_hDFCGF_PAI1: BioMAP Diversity Plus: hDFCGF Assay for Plasminogen activator inhibitor-1 (PAI1) Biomarker Activity (AID 2283066); settings: primary human foreskin fibroblasts; actives raise or lower the signal
Outline: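 PAI-1 levels in human dermal foreskin fibroblasts were quantified by ELISA 24 h after dosing, with gain or loss analysed against DMSO. Overt cytotoxicity was checked by sulforhodamine B total-protein staining in parallel cultures.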

[16] = read-out: Intercellular Adhesion Molecule 1 (ICAM1), ICAM1 (gene 3383); assay: BSK_KF3CT_ICAM1: BioMAP Diversity Plus: KF3CT Assay for Intercellular Adhesion Molecule 1 (ICAM1) Biomarker Activity (AID 2283067); settings: primary human keratinocytes with fibroblasts; actives raise or lower the signal
Outline: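 Cell-surface ICAM-1 was measured by ELISA 24 h after dosing primary human skin keratinocytes co-cultured with fibroblasts. Parallel SRB staining tracked overt cytotoxicity. Gain or loss of signal was fitted relative to DMSO.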

[17] = read-out: Interferon-gamma inducible Protein 10 (IP10), CXCL10 (gene 3627); assay: BSK_KF3CT_IP10: BioMAP Diversity Plus: KF3CT Assay for Interferon-gamma inducible Protein 10 (IP10) Biomarker Activity (AID 2283068); settings: primary human keratinocytes with fibroblasts; actives raise or lower the signal
Outline: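 Signal is secreted/surface IP-10 by ELISA in a human primary skin co-culture of keratinocytes and foreskin fibroblasts, taken 24 h post-dosing; DMSO served as negative control.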

[18] = read-out: Interleukin-1 alpha (IL1a), IL1A (gene 3552); assay: BSK_KF3CT_IL1a: BioMAP Diversity Plus: KF3CT Assay for Interleukin-1 alpha (IL1a) Biomarker Activity (AID 2283070); settings: primary human keratinocytes with fibroblasts; actives raise or lower the signal
Outline: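 IL-1a was detected by ELISA 24 h after chemical treatment of a co-culture of human skin keratinocytes and foreskin fibroblasts. Gain or loss of signal was fitted against the DMSO baseline.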

[19] = read-out: TIMP metallopeptidase inhibitor 2 (TIMP2), TIMP2 (gene 7077); assay: BSK_KF3CT_TIMP2: BioMAP Diversity Plus: KF3CT Assay for TIMP metallopeptidase inhibitor 2 (TIMP2) Biomarker Activity (AID 2283071); settings: primary human keratinocytes with fibroblasts; actives raise or lower the signal
Outline: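 TIMP-2 measured by ELISA at 24 h in human keratinocyte/fibroblast primary co-cultures exposed to chemicals. Both increases and decreases were fitted against DMSO. Parallel cultures were stained with SRB for total protein as an overt-cytotoxicity check.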

[20] = BSK_KF3CT_SRB: Viability Assessment in the BioMAP Diversity Plus: KF3CT Assay (AID 2283069); settings: primary human keratinocytes with fibroblasts;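 note: read 24 h after compound addition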
Outline: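 Cytotoxicity was gauged by SRB staining (0.1% SRB, 10% TCA fixation, 560 nm) of parallel cultures at 24 h. The cells were primary human skin keratinocytes co-cultured with fibroblasts, and activity was fitted in both directions against DMSO.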

With `N=C(N)C(F)(F)C(F)(F)C(F)(F)C(F)(F)C(F)(F)C(F)(F)C(F)(F)F` the outcome [1] was “inactive”, the AC50 [2] was 42.9 µM (active) and 50.1 µM (active) and the outcome [3] was “inactive”. For the same compound, the outcome [4] was “inactive”, the AC50 [5] was 10.9 µM (active) and 10.7 µM (active) and the AC50 [6] was 53.9 µM (active). For the same compound, the outcome [6] was “inactive”, the outcome [7] was “inactive” and the AC50 [8] was 39.7 µM (active) and 54.7 µM (active). The AC50 [9] was 40.9 µM (active) and 37.2 µM (active), the AC50 [10] was 54.4 µM (active) and the outcome [10] was “inactive”. For the same compound, the outcome [11] was “inactive”, the AC50 [12] was 46 µM (active) and the outcome [12] was “inactive”. The outcome [13] was “inactive”, the AC50 [14] was 30 µM (active) and 18 µM (active) and the AC50 [15] was 55.3 µM (active) and 54.2 µM (active). For the same compound, the outcome [16] was “inactive”, the outcome [17] was “inactive” and the outcome [18] was “inactive”. The outcome [19] was “inactive”.
With `Oc1ccc(Nc2ccccc2)cc1` the AC50 [1] was 11 µM (active), the outcome [2] was “inactive” and the outcome [3] was “inactive”. For the same compound, the outcome [4] was “inactive”, the outcome [5] was “inactive” and the outcome [6] was “inactive”. The outcome [7] was “inactive”, the AC50 [8] was 26.5 µM (active) and the outcome [9] was “inactive”. For the same compound, the outcome [10] was “inactive”, the outcome [11] was “inactive” and the outcome [12] was “inactive”. The outcome [13] was “inactive”, the AC50 [14] was 3.97 µM (active) and the AC50 [15] was 17.1 µM (active). For the same compound, the outcome [16] was “inactive”, the outcome [17] was “inactive” and the outcome [20] was “inactive”. The AC50 [18] was 5.84 µM (active) and the outcome [19] was “inactive”.
With `Nc1ccc([N+](=O)[O-])cc1O` the outcome [1] was “inactive”, the outcome [2] was “inactive” and the outcome [3] was “inactive”. The outcome [4] was “inactive”, the outcome [5] was “inactive” and the outcome [6] was “inactive”. For the same compound, the outcome [7] was “inactive”, the AC50 [8] was 11.1 µM (active) and the outcome [9] was “inactive”. For the same compound, the outcome [10] was “inactive”, the outcome [11] was “inactive” and the outcome [12] was “inactive”. The outcome [13] was “inactive”, the outcome [14] was “inactive” and the outcome [15] was “inactive”. The outcome [16] was “inactive”, the outcome [17] was “inactive” and the outcome [20] was “inactive”. For the same compound, the outcome [18] was “inactive” and the outcome [19] was “inactive”.
In the case of `C#C[C@]1(O)CC[C@H]2[C@@H]3CCc4cc(OC)ccc4[C@H]3CC[C@@]21C`, the AC50 [1] is reported as 0.016 µM (active), the outcome [2] is reported as “inactive” and the outcome [3] is reported as “inactive”. For the same compound, the outcome [4] was “inactive”, the AC50 [5] was 3.48 nM (active) and the AC50 [6] was 0.016 µM (active). The outcome [7] was “inactive”, the AC50 [8] was 4.67 µM (active) and the outcome [9] was “inactive”. The outcome [10] was “inactive”, the outcome [11] was “inactive” and the outcome [12] was “inactive”. For the same compound, the outcome [13] was “inactive”, the outcome [14] was “inactive” and the AC50 [15] was 0.016 µM (active). For the same compound, the outcome [16] was “inactive”, the outcome [17] was “inactive” and the outcome [20] was “inactive”. For the same compound, the AC50 [18] was 3.97 µM (active) and the AC50 [19] was 5.41 µM (active).
